Our source for the z-score and composite z-score values is PubChem BioAssay.

Structures are written as SMILES. Active and inactive are the calls of the source. Unless noted, no rule for the calls is given here.

Experiment [1] in a line: HepG2 liver cancer cell viability effects, profiling panel, resazurin fluorescence, 24 h, PK04 Diversity Set (AID 1172). The settings on record: higher = more signal. (In general: Alamar Blue is a resazurin reagent that responds to reducing activity.)
Experiment [2] in a line: basal S. cerevisiae growth modulation, no modifier, primary screen, OD600, strain BY4716, 24 h, basal condition (AID 1173). Particulars: OD600, 24 h, higher = more signal, called active from +8 up or from −8 down.
A short description of experiment [3]: MM1S myeloma cell viability, profiling panel, resazurin fluorescence, basal, 24 h, PK04 Diversity Set (AID 1174).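 Also: MM1S multiple myeloma cell line.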 Particulars: higher = more signal, called active from +8 up or from −8 down.
Experiment [4] deals with Dihydroorotate dehydrogenase (quinone), mitochondrial (Plasmodium falciparum (isolate 3D7)) (UniProt Q08210). The experiment can be described thus: PfDHODH enzyme inhibitors, primary screen, biochemical, C-terminal His tag, absorbance 600 nm (AID 1175).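 Also: recombinant parasite enzyme with a five histidine tag at its C terminus.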 The settings on record: DCIP absorbance 600 nm, higher = more signal, called active from +8 up or from −8 down.
Chain of Dihydroorotate dehydrogenase (quinone), mitochondrial (Plasmodium falciparum (isolate 3D7)) (Q08210 whole entry, looked up): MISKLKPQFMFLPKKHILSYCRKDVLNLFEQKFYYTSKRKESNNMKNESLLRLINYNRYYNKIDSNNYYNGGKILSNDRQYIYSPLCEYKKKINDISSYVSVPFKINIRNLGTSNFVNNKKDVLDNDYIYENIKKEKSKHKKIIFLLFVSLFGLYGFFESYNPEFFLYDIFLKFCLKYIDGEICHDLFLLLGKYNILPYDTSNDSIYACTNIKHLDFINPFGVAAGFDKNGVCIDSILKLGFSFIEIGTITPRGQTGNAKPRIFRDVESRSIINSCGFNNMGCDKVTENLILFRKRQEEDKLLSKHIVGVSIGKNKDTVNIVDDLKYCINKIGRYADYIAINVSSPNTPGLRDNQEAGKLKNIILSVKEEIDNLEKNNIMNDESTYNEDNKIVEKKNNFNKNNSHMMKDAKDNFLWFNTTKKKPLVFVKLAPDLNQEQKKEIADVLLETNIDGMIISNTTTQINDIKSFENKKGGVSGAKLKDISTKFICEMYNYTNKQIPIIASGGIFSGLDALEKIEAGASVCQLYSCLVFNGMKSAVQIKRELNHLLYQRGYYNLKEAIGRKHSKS
Experiment [5] can be described thus: P. aeruginosa biofilm formation inhibitors, primary screen, strain PAO1, LB-PBS medium, absorbance 600 nm (AID 1176). The settings on record: P. aeruginosa PAO1 growth/biofilm, A600, 12 h; higher = more signal.
Experiment [6] is described as follows: S. cerevisiae RM11-1a growth modifiers, primary screen, strain RM11-1a, OD600, basal, 24 h (AID 1177).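 Also: cultures grown under basal conditions with no added stressor.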 Particulars: OD600, 24 h, higher = more signal, called active from +8 up or from −8 down.
A short description of experiment [7]: E. coli acrAB mutant growth effects, primary screen, E. coli filamentation inducers, strain DRC39, OD650, 24 h (AID 1178).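 Also: growth measured as culture turbidity by optical density at 650 nm.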 Particulars: higher = more signal, called active from +8 up or from −8 down.
A short description of experiment [8]: E. coli acrAB mutant growth effects, primary screen, E. coli filamentation inducers, strain DRC39, OD650, 48 h (AID 1179).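 Also: screen aims at cell division blockers that make cells filament.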 Particulars: E. coli DRC39 delta-acrAB growth, higher = more signal, called active from +8 up or from −8 down.
A short description of experiment [9]: RPMI8226 myeloma cell viability, profiling panel, resazurin fluorescence, basal, 24 h, PK04 Diversity Set (AID 1180).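 Also: RPMI8826 multiple myeloma cell line at 5000 cells per well.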 The settings on record: higher = more signal.
The target in experiment [10] is E3 ubiquitin-protein ligase XIAP (Homo sapiens) (UniProt P98170). The experiment can be described thus: XIAP binders, primary screen, biophysical, small-molecule microarray, fluorescence 635 nm (AID 1181).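 Also: score merges 667 nm emission and signal to noise over triplicate slides.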 The settings on record: small-molecule microarray binding, higher = more signal.
Chain of E3 ubiquitin-protein ligase XIAP (Homo sapiens) (P98170 whole entry, looked up): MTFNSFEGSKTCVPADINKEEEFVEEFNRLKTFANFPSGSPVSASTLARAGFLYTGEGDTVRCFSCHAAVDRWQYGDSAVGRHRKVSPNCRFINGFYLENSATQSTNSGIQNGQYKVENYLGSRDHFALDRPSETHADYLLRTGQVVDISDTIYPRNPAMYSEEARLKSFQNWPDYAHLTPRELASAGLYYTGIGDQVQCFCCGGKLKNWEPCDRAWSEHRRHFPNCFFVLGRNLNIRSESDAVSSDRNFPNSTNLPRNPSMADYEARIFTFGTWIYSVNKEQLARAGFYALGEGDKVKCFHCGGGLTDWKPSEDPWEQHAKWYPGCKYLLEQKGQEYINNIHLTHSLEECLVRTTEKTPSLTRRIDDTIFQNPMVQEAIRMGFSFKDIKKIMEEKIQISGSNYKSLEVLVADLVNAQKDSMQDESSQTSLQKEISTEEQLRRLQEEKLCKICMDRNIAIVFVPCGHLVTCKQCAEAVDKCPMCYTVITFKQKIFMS
Experiment [11] relates to XIP peptide (Xip251-270) binding. The experiment can be described thus: small-molecule binders of XIP peptide, primary screen, biochemical, small-molecule microarray, fluorescence 635/667 nm, 0.1 µg/mL protein (AID 1182). Particulars: fluorescent protein binding, 635 nm, higher = more signal, called active from +8 up or from −8 down.
Another experiment concerns XIP peptide (Xip251-270). The experiment is described as follows: small-molecule binders of XIP peptide, primary screen, biochemical, small-molecule microarray, fluorescence 635/667 nm, 0.5 µg/mL protein (AID 1183). The settings on record: small-molecule microarray binding, fluorescence 635 nm; higher = more signal.
A short description of experiment [12]: Plasmodium falciparum growth inhibition, primary screen, strain 3D7, DAPI fluorescence, 100 nL (AID 1184).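 Also: parasites grown inside human red blood cells in medium with human serum.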 The settings on record: P. falciparum 3D7 growth, 3 d, higher = more signal.
Experiment [13] concerns the target Homeobox protein Hox-A13 (Mus musculus) (UniProt Q62424). The experiment is described as follows: inhibitors of HoxA13-DNA binding, primary screen, biochemical, fluorescence polarization, labeled oligonucleotide (AID 1185). The settings on record: 15 min, higher = more signal, called active from +8 up or from −8 down. A general note: In fluorescence polarisation assays a small probe gives low polarisation when free and higher when bound to something large.

Experiment [14] in a line: inhibitors of hydroxyurea-induced Chk1 phosphorylation, primary screen, imaging, HeLa, phospho-Chk1 antibody, percent positive cells (AID 1186). Particulars: hydroxyurea-induced phospho-Chk1 immunofluorescence imaging, higher = more signal.
Experiment [15] can be described thus: inhibitors of hydroxyurea-induced Chk1 phosphorylation, primary screen, imaging, HeLa, phospho-Chk1 nuclear intensity (AID 1187). Particulars: hydroxyurea-induced phospho-Chk1 immunofluorescence imaging, higher = more signal.

Chain of Homeobox protein Hox-A13 (Mus musculus) (Q62424 whole entry, looked up): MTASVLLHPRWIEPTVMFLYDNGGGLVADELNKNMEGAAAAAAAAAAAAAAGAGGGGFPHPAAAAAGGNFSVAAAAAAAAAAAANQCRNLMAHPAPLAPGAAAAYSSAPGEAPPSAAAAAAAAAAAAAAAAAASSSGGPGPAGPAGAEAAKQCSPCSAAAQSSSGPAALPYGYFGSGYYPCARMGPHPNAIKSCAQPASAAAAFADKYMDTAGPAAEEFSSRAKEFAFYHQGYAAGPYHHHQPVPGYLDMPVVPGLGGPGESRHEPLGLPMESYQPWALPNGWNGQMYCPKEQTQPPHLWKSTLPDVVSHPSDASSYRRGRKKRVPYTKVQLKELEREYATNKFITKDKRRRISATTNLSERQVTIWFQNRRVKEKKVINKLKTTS

`COCCOC(=O)N1C(=O)[C@@]2(c3cc(C#Cc4ccc(OC)cc4)ccc31)[C@H](c1ccc(O)cc1)N1[C@H](c3ccccc3)[C@H](c3ccccc3)OC(=O)[C@H]1[C@@H]2C(=O)N1CCN(c2ncccn2)CC1`: the z-score in experiment [1] is 0.202; in experiment [2], 1.03 (inactive); in experiment [3], 0.292 (inactive); in [5], 0.173 (inactive); in experiment [6], 1.75 (inactive); in experiment [7], 0.307 (inactive). In addition, the z-score is -0.0695 (inactive) in [8]; 0.138 in experiment [9]; -1.86 in experiment [12]; -0.821 (inactive) in experiment [13]; 0.187 (inactive) in experiment [14]; 0.302 (inactive) in experiment [15]. Moreover, the composite z-score was 0.0094 (inactive) in experiment [4], -0.224 in experiment [10], 0.164 (inactive) in experiment [11] and 0.596 in the experiment on XIP peptide (Xip251-270).

In the case of `Cc1ccc(C(C)CC(O)C2C=CC3C(=O)NC(=O)C3N2Nc2ccccn2)o1` (centres undefined), the z-score in experiment [1] is -0.668; in experiment [2], 0.258 (inactive); in [3], -1.19 (inactive); in experiment [5], 1.04 (inactive); in experiment [6], 0.735 (inactive); in experiment [7] it was 0.168 (inactive). Further, the z-score was 0.215 (inactive) in experiment [8]; -0.355 in experiment [9]; 0.281 in experiment [12]; -2.14 (inactive) in experiment [13]; 0.333 (inactive) in [14]; 0.0304 (inactive) in experiment [15]. In addition, the composite z-score in experiment [4] was 0.936 (inactive); in [10], -0.127; in [11], 0.673 (inactive); in the experiment with XIP peptide (Xip251-270), 0.881.

For the compound `O=C1O[C@@H](c2ccccc2)[C@@H](c2ccccc2)N2[C@@H](c3ccc(O)cc3)[C@]3(C(=O)Nc4ccccc43)[C@@H](C(=O)NC[C@H](O)c3ccccc3)[C@H]12`, the z-score in [1] is 1.42; in experiment [2] it was -0.882 (inactive); in experiment [3], 0.616 (inactive); in experiment [5], -0.489 (inactive); in experiment [6], 0.0813 (inactive); in experiment [7], 0.389 (inactive). The z-score in [8] is -0.163 (inactive); in [9], -0.273; in experiment [12], 1.15; in experiment [13], -5.08 (inactive); in experiment [14], -0.0877 (inactive); in experiment [15], -0.173 (inactive). Besides, the composite z-score in experiment [4] is 0.609 (inactive); in [10], 0.272; in experiment [11], 0.737 (inactive); with XIP peptide (Xip251-270), 0.232.

As for `O=C1O[C@H](c2ccccc2)[C@H](c2ccccc2)N2[C@H]1[C@@H](C(=O)NC[C@H](O)c1ccccc1)[C@]1(C(=O)Nc3ccc(C#CC4=CCCCC4)cc31)[C@H]2c1ccc(O)cc1`, the z-score in [1] was -0.654; in [2], -0.48 (inactive); in experiment [3], -1.78 (inactive); in [5], 2.02 (inactive); in experiment [6], 1.62 (inactive); in [7], 0.146 (inactive). The z-score was 0.165 (inactive) in [8]; -3.63 in [9]; -1.53 in [12]; 0.685 (inactive) in experiment [13]; 0.577 (inactive) in experiment [14]; 1.25 (inactive) in experiment [15]. Further, the composite z-score is -2.16 (inactive) in experiment [4], -0.124 in [10], 0.447 (inactive) in experiment [11] and 0.766 in the experiment on XIP peptide (Xip251-270).

For the compound `C=C(/C(=C/C[C@@H](OC(C)=O)c1ccc(CO)o1)c1cnc2ccccc2c1)C(C)C`, the z-score is -1.05 in experiment [1]; -0.177 (inactive) in experiment [2]; 0.0858 (inactive) in experiment [3]; 0.0721 (inactive) in experiment [5]; 0.27 (inactive) in [6]; 0.99 (inactive) in [7]. The z-score was -0.0766 (inactive) in [8]; 0.0262 in experiment [9]; -1.43 in [12]; -5.54 (inactive) in experiment [13]; -0.0375 (inactive) in experiment [14]; 0.0518 (inactive) in experiment [15]. The composite z-score in experiment [4] was -8.23 (active); in experiment [10], 0.701; in [11], 0.64 (inactive); in the experiment on XIP peptide (Xip251-270), 0.764.

With `CC(C)(C)OC(=O)CC[C@@]1(C(N)=O)N=C(c2ccc(OCCCO)cc2)O[C@@H]1c1ccccc1N=[N+]=[N-]`, the z-score in [1] is 0.55; in experiment [2], -0.231 (inactive); in experiment [3], -0.134 (inactive); in [5] it was -0.18 (inactive); in experiment [6] it was 0.045 (inactive); in [7], 0.397 (inactive). The z-score was 0.529 (inactive) in experiment [8]; 0.288 in experiment [9]; -0.338 in [12]; -6.23 (inactive) in [13]; -0.244 (inactive) in experiment [14]; -0.0977 (inactive) in experiment [15]. Further, the composite z-score in [4] was 0.974 (inactive); in [10], 0.0908; in experiment [11] it was 0.0344 (inactive); in the experiment on XIP peptide (Xip251-270) it was 0.839.

In the case of `[N-]=[N+]=NCc1ccccc1C[C@]1(C(=O)NCCN2CCOCC2)N=C(c2ccc(OCCCO)cc2)O[C@H]1c1ccccc1CN=[N+]=[N-]`, the z-score in [1] was 0.0176; in experiment [2] it was -2.56 (inactive); in experiment [3], 0.836 (inactive); in experiment [5], 0.428 (inactive); in experiment [6] it was -1.95 (inactive); in experiment [7], 1.93 (inactive). Moreover, the z-score in experiment [8] was 0.844 (inactive); in experiment [9], 0.0688; in [12], -2.67; in [13], -2.59 (inactive); in experiment [14], -0.26 (inactive); in experiment [15], -0.787 (inactive). The composite z-score in experiment [4] was 1.31 (inactive); in experiment [10], 0.0871; in [11] it was 3.06 (inactive); in the experiment on XIP peptide (Xip251-270), 0.578.

For `C=CCN1Cc2ccccc2C[C@]2(N=C(c3ccc(OCCCO)cc3)O[C@@H]2c2ccccc2)C1=O`, the z-score was -0.677 in [1]; -1.35 (inactive) in experiment [2]; -2.24 (inactive) in experiment [3]; 1.32 (inactive) in [5]; -0.211 (inactive) in experiment [6]; 1.13 (inactive) in experiment [7]. In addition, the z-score is 1.09 (inactive) in experiment [8]; -2.07 in [9]; -2.31 in [12]; -3.62 (inactive) in [13]; -0.802 (inactive) in [14]; -0.978 (inactive) in experiment [15]. The composite z-score was -1.1 (inactive) in experiment [4], -0.186 in [10], 1.27 (inactive) in [11] and 0.824 in the experiment on XIP peptide (Xip251-270).

Regarding `CCN(CC)c1ccc(N2CC=CC34O[C@@H]5C=CCCOC(=O)C5[C@H]3C(=O)N(CCCO)[C@@H]4C2=O)cc1` (some centres undefined), the z-score in experiment [1] is -0.704; in experiment [2] it was -1.25 (inactive); in experiment [3] it was 0.61 (inactive); in experiment [5], 0.525 (inactive); in [6], -0.294 (inactive); in experiment [7], 1.21 (inactive). Moreover, the z-score in [8] was 0.764 (inactive); in experiment [9], 0.237; in experiment [12], -1.49; in experiment [13], -3.95 (inactive); in experiment [14], -0.28 (inactive); in experiment [15], -0.816 (inactive). Further, the composite z-score in experiment [4] is -0.429 (inactive); in [10], -0.516; in [11], -0.658 (inactive); in the experiment on XIP peptide (Xip251-270), -0.588.
